Only some compounds are listed: those with a hit (about 2.8% of all), similar ones and a draw of the others.
PI5P4Ka inh = qHTS for Inhibitors of phosphatidylinositol 5-phosphate 4-kinase (PI5P4K). Phosphatidylinositol 5-phosphate 4-kinase type-2 alpha (Homo sapiens), P48426. 330,000 tested, 1.2% active. PI5P4Kalpha enzyme, ADP-Glo luminescence, 60 min; active compounds read low. max response, %. AID 652105, 2013; active = max response of -50% or lower; inconclusive = between -30% and -50%; inactive = -30% or higher; note: value at the top dose of about 77 µM; % is set by controls: 0 for no effect and ±100 for the full control effect
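Controls without substrate or without enzyme flank wells where PI5P4Kalpha converts substrate using 5 microM ATP (final). Incubation lasts 60 minutes at room temperature; ADP formed is read by ADP-Glo luminescence.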
Pol kappa inh-1 = qHTS for Inhibitors of Polymerase Kappa; DNA polymerase kappa (Homo sapiens), Q9UBT6; purified Pol kappa, fluorescent DNA synthesis assay, 10 min; Potency, µM (top dose mostly 107 µM), without a hit: top-dose activity, negative = inhibition, hits mostly inhibitors; 400,000 tested, 0.53% active; note: potency is the fitted concentration of half-maximal effect; % is set by controls: 0 for no effect and ±100 for the full control effect
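Inhibition of 10 nM Pol kappa is measured by a fluorescent read-out at 0 and 10 min following addition of 50 nM substrate (final), with a 15-min room-temperature compound preincubation.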
WRN helicase inh-1 = qHTS for Inhibitors of WRN Helicase | Bifunctional 3'-5' exonuclease/ATP-dependent helicase WRN (Homo sapiens), Q14191 | WRN helicase unwinding, fluorescent forked duplex, kinetic | Potency, µM (series often up to 114 µM), for inactives: at the top dose activity change, negative = inhibition, usual class: inhibitors | 360,000 tested, 0.46% active; note: potency is the fitted concentration of half-maximal effect; % is set by controls: 0 for no effect and ±100 for the full control effect; nearly all actives have a fitted effect of over 55% in size
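Enzyme (20 nM final) and test compound sit together 15 min at room temperature before substrate addition. Substrate is a single-forked duplex oligonucleotide (100 nM) labelled with fluorophore and quencher, with 2 mM ATP; helicase unwinding raises red fluorescence, read kinetically.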
POLB inh = qHTS Assay for Inhibitors of DNA Polymerase Beta | 340,000 tested, 1.3% active | Potency, µM (doses to about 114 µM), for inactives: top-dose activity change, negative = inhibition, most hits filed as inhibitors | Pol beta primer extension/strand displacement, fluorescence kinetic; note: potency is the fitted concentration of half-maximal effect; % is set by controls: 0 for no effect and ±100 for the full control effect
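10 nM enzyme + cpd, 15 min RT; start with substrate 50 nM final; read 0 min and after 10 min RT. Corrected, normalized data; 4-parameter Hill curve fit.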
Pol eta inh-1 = qHTS for Inhibitors of Polymerase Eta; DNA polymerase eta (Homo sapiens), Q9Y253; recombinant Pol eta, fluorescent DNA replication assay; Potency, µM (top dose mostly 114 µM), for the others: top-dose activity change, negative = inhibition, usual class: inhibitors; 390,000 tested, 1.2% active; note: potency is the fitted concentration of half-maximal effect; % is set by controls: 0 for no effect and ±100 for the full control effect
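Fluorescent replication assay: 50 nM final substrate added after a 15 min room-temperature compound preincubation with 10 nM enzyme. Signal taken at 0 min and again at 10 min.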
POLI inh = qHTS for Inhibitors of Polymerase Iota. DNA polymerase iota (Homo sapiens), Q9UNA4. Pol iota fluorescent replication assay, 10 min. Potency, µM (series often up to 115 µM), for inactives: at the top dose activity, negative = inhibition, most hits filed as inhibitors. 390,000 tested, 1% active. AID 588590, 2011; note: potency is the fitted concentration of half-maximal effect
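Fluorescent replication assay read twice, at 0 min and 10 min after adding 50 nM (final) substrate. Enzyme (10 nM) and compounds were first incubated 15 min at room temperature; enzyme-free buffer wells were negative controls.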
TbPGK inh = qHTS for inhibitors of Phosphogylcerate Kinase: Hit Validation Screen. Potency, µM (highest dose often 57.5 µM), for the others: at the top dose activity change, negative = inhibition, most hits filed as inhibitors. TbPGK coupled GAPDH assay, Kinase-Glo luminescence. shares compounds with Pol kappa inh-1. AID 686980, 2013. 500 tested, 79% active; note: potency is the fitted concentration of half-maximal effect; % is set by controls: 0 for no effect and ±100 for the full control effect; nearly all actives have a fitted effect of over 65% in size
Pol iota confirm = qHTS for Inhibitors of Polymerase Iota: Confirmatory Assay for Cherry-picked Compounds; shares compounds with Pol kappa inh-1; Pol iota primer extension, TAMRA/BHQ fluorescence; Potency, µM, actives largely listed as inhibitors; 1,500 tested, 77% active; AID 720496, 2013; note: potency is the fitted concentration of half-maximal effect
Pol kappa inh-2 = qHTS for Inhibitors of Polymerase Kappa: Confirmatory Assay for Cherry-picked Compounds. shares compounds with Pol eta inh-1. purified Pol-kappa, fluorescent strand-displacement substrate. Potency, µM, actives largely listed as inhibitors. 920 tested, 76% active; note: potency is the fitted concentration of half-maximal effect
Pol eta inh-2 = qHTS for Inhibitors of Polymerase Eta: Confirmatory Assay for Cherry-picked Compounds; Pol eta primer extension, TAMRA/BHQ fluorescence, 10 min; shares compounds with Pol eta inh-1; AID 720502, 2013; Potency, µM, usual class: inhibitors; 2,600 tested, 64% active; note: potency is the fitted concentration of half-maximal effect
WRN helicase inh-2 = qHTS for Inhibitors of WRN Helicase: Confirmatory Assay for Cherry-picked Compounds. shares compounds with WRN helicase inh-1. WRN helicase DNA unwinding, fluorescence kinetic. Potency, µM (series often up to 57.1 µM), inactives show at the top dose activity, negative = inhibition, hits mostly inhibitors. 610 tested, 63% active. AID 720497, 2013; note: potency is the fitted concentration of half-maximal effect; nearly all actives have a fitted effect of over 65% in size
TO displacement = qHTS for Inhibitors of WRN Helicase: Thiazole Orange DNA Binding Counterscreen. shares compounds with WRN helicase inh-1. thiazole orange DNA binding displacement, fluorescence. AID 720499, 2013. 610 tested, 10% active. Potency, µM (titrated, usually from 57.1 µM), inactives show at the top dose activity change, negative = inhibition, usual class: inhibitors;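 note: drop in dye fluorescence marks compound binding to DNA; potency is the fitted concentration of half-maximal effect; % is set by controls: 0 for no effect and ±100 for the full control effect; nearly all actives have a fitted effect of over 60% in size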
BLM counter = qHTS for Inhibitors of WRN Helicase: BLM Helicase Counterscreen for WRN Inhibitors; shares compounds with WRN helicase inh-1; Recombinant BLM helicase DNA unwinding, red fluorescence; Potency, µM (doses to about 57.1 µM), for the others: at the top dose activity change, negative = inhibition, usual class: inhibitors; 610 tested, 60% active; AID 720503, 2013; note: potency is the fitted concentration of half-maximal effect; nearly all actives have a fitted effect of over 60% in size
* marks the source's active call; other numbers are inactive results; ? = inconclusive; / = not tested or not shown; [ ] = another dose, or the depositor's remark. Unless noted, calls come from the whole dose curve; as a rule, active = well fitted curve in the direction sought with a large enough effect; inconclusive = small, poorly fitted or top-dose-only effect, or another doubt; inactive = no such curve, though single readings can be large; an effect the other way counts as inactive or inconclusive.

SMILES | PI5P4Ka inh | Pol kappa inh-1 | WRN helicase inh-1 | POLB inh | Pol eta inh-1 | POLI inh | Pol iota confirm | Pol eta inh-2 | WRN helicase inh-2 | TO displacement | BLM counter | others
CC(C)c1ccc(CN(C)C(=O)c2ccc(S(=O)(=O)NCc3ccco3)cc2)cc1 | -4.1 | 4.1% | 6.3% | / | -7.1% | 18.7% | / | / | / | / | /
O=C(NN=Cc1ccc(O)cc1)c1ccccc1NS(=O)(=O)c1cccs1 | -3.7 | -2.6% | -11.3% | / | -17.8% | -12.9% | / | / | / | / | /
OCC(O)CS (stereo unspecified) | / | -2.3%[60.1 µM] | / | / | / | / | / | / | / | / | /
Cc1ccc2[nH]c3ccccc3c(=O)c2c1 | 4.9 | -17.4% | -23.7% | ? | -8.3% | 111.9% | / | / | / | / | /
CCN(CC)c1ccc(N)cc1 | -6.2 | 1.7% | -14.9% | / | -18.9% | 69.2% | / | / | / | / | /
CCC(=O)Nc1c(C#N)c2nc3ccccc3nc2n1-c1ccccc1C | 0.3 | 0.3% | 3.1% | -1.2% | 3.0% | ? | / | / | / | / | /
CCCc1cc(=O)oc2cc(OCc3ccc(C(=O)O)cc3)ccc12 | -0.4 | -16.0% | -7.6% | 4.6% | -9.3% | 87.3% | / | / | / | / | /
Nc1nc2c(s1)CCc1c-2cnn1-c1ccccc1 | ? | -4.2% | -24.8% | ? | 79.4µM* | 14.1µM* | 23.8* | 67.5* | 30.4µM* | -15.7% | 30.4µM*
COCCCNC(=O)CSc1nc2cc3c(cc2c(=O)n1CCCC(=O)NCc1ccc2c(c1)OCO2)OCO3 | / | -6.2%[60.1 µM] | / | 1.7% | 13.2% | 1.5% | / | / | / | / | /
Cc1ccccc1C(=O)Nc1nc(=S)ss1 | ? | -21.3% | ? | 14.7% | -3.2% | -1.4% | / | / | / | / | /
COc1ccc(Br)cc1/C=c1\sc2nc(-c3ccco3)nn2c1=O | -58.7* | 20µM* | 35.5µM* | 4.47µM* | 3.16µM* | 8.91µM* | 59.7* | 30.1* | 17.1µM* | 19.2µM* | 7.64µM* | Pol kappa inh-2=11.9*
Cc1cc(C)cc(OCC(=O)Nc2nc3c(s2)CC(C(C)(C)C)CC3)c1 (stereo unspecified) | / | -2.5% | / | ? | -4.2% | 22.0% | / | / | / | / | /
CCN(CC)CCCNc1nc2cc(OC)c(OC)cc2c2nc(-c3ccccc3)nn12 | 3.0 | ? | 35.5µM* | 11.2µM* | ? | 7.94µM* | 37.7* | / | 17.1µM* | -9.1% | 24.6%
C=CCSC1=N/C(=C\C=C\c2ccco2)C(=O)S1 | -63.2* | 14.1µM* | 31.6µM* | 2.51µM* | 3.55µM* | 4.47µM* | 21.2* | 21.3* | 19.2µM* | 24.1µM* | 5.41µM* | Pol kappa inh-2=9.47*
CC(CCc1ccco1)NC(=O)CSc1cc(=O)n(C)c2ccccc12 (stereo unspecified) | -8.0 | 4.2% | -7.7% | 17.7% | -2.4% | -3.6% | / | / | / | / | /
CC1(C)CC(=O)C(N=Nc2cc(C(F)(F)F)ccc2Cl)=C(O)C1 | 4.3 | 6.1% | 3.3% | -0.9% | -16.2% | 14.5% | / | / | / | / | /
O=C1CCCC(O)=C1N=Nc1ccc(C(=O)O)cc1 | ? | 20µM* | 31.6µM* | 2.82µM* | 3.16µM* | 6.31µM* | 5.97* | 4.78* | 7.64µM* | ? | 12.1µM* | TbPGK inh=9.19µM*
Cc1ccc(CNC(=O)CCS(=O)(=O)c2ccc(Br)cc2)cc1 | -0.6 | 22.4µM* | 25.1µM* | 7.94µM* | 10µM* | 15.8µM* | 37.7* | 26.9* | 3.83µM* | 5.41µM* | 2.15µM* | TbPGK inh=6.51µM*
O=C(CSc1n[nH]c(=O)[nH]c1=O)Nc1ccc2c(c1)C(=O)c1ccccc1C2=O | -58.6* | -41.8% | 31.6µM* | 2.82µM* | 8.91µM* | ? | 26.7* | 19* | 8.57µM* | 12.1µM* | 4.29µM* | TbPGK inh=3.26µM*;Pol kappa inh-2=23.8*
CCCCNC1=CC(=O)C(=O)c2ccccc21 | -1.0 | -10.7% | 7.5% | 20.8% | ? | ? | / | / | / | / | /
O=C1OC(c2ccc3c(c2)OCO3)=N/C1=C\c1ccc(C(=O)O)cc1 | -10.9 | ? | ? | ? | 10µM* | ? | ? | 8.49* | 19.2µM* | ? | 5.41µM*
O=C(O)c1[nH]c2ccccc2c1C(c1cc(Cl)cc([N+](=O)[O-])c1O)c1c(C(=O)O)[nH]c2ccccc12 | -26.8 | 50.1µM* | 44.7µM* | 35.5µM* | 20µM* | 17.8µM* | 75.2* | 26.9* | 21.5µM* | -11.5% | ?
O=C(O)c1ccc2nc(-c3cc4cccc(O)c4oc3=O)[nH]c2c1 | / | ? | / | 8.91µM* | / | ? | 23.8* | 21.3* | 10.8µM* | 19.2µM* | 3.04µM* | Pol kappa inh-2=26.7*

Screening results as filed in PubChem.
